Inhibition data for 6 compounds are collected here from ChEMBL document CHEMBL1961873, “Compounds: GSK PKIS; Assays: Nanosyn kinase panel” (2012).

For experiment [1], the target named is Calcium/calmodulin-dependent protein kinase type II subunit alpha (Homo sapiens) (UniProt Q9UQM7). The conditions noted are these: at 1 µM.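 Further: reported value is a mean percent inhibition of CAMK2A.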
Experiment [2] concerns the target Calcium/calmodulin-dependent protein kinase type II subunit delta (Homo sapiens) (UniProt Q13557). The conditions noted are these: at 0.1 µM.
Experiment [3] has the same target. Particulars: at 1 µM.
The target in experiment [4] is T1, Calcium/calmodulin-dependent protein kinase type IV (Homo sapiens) (UniProt Q16566).
T1 sequence (whole entry): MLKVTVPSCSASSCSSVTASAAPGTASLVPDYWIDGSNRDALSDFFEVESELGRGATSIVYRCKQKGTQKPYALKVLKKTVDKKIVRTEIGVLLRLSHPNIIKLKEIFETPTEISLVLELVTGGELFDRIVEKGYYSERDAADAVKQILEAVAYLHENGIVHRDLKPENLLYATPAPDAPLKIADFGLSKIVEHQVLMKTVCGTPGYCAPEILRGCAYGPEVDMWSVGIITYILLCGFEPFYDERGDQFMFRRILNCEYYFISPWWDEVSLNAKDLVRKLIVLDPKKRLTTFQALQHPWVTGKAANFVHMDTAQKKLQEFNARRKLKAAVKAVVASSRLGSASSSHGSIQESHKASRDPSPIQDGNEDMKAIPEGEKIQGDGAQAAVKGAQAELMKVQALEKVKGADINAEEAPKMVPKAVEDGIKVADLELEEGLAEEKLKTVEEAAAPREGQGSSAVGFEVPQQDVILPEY
Particulars: at 0.1 µM.

Experiment [5] deals with T1, Calcium/calmodulin-dependent protein kinase type IV (Homo sapiens). Particulars: at 1 µM.
The target in experiment [6] is T2, Serine/threonine-protein kinase Chk1 (Homo sapiens) (UniProt O14757).
T2 sequence (whole entry): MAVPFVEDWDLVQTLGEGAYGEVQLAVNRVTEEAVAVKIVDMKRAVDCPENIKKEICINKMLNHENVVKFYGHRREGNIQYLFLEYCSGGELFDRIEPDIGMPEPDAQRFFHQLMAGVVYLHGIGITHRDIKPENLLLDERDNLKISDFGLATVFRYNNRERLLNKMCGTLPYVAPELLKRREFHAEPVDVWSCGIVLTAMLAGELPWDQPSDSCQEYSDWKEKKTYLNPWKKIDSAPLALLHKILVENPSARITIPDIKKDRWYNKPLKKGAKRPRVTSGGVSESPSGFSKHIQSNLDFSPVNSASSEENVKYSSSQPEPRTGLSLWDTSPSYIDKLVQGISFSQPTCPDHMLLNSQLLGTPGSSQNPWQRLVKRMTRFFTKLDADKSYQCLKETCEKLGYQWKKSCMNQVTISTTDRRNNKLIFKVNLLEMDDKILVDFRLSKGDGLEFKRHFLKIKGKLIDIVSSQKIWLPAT
The conditions noted are these: at 0.1 µM.

The target of experiment [7] is T2, Serine/threonine-protein kinase Chk1 (Homo sapiens). The conditions noted are these: at 1 µM.
Experiment [8] concerns the target Serine/threonine-protein kinase Chk2 (Homo sapiens) (UniProt O96017). Particulars: at 0.1 µM.
Experiment [9] shares this target. The conditions noted are these: at 1 µM.
Experiment [10] concerns the target Death-associated protein kinase 1 (Homo sapiens) (UniProt P53355). Particulars: at 0.1 µM.
The target is the same in experiment [11]. The conditions noted are these: at 1 µM.
Experiment [12] deals with T3, Serine/threonine-protein kinase DCLK2 (Homo sapiens) (UniProt Q8N568).
T3 sequence (whole entry): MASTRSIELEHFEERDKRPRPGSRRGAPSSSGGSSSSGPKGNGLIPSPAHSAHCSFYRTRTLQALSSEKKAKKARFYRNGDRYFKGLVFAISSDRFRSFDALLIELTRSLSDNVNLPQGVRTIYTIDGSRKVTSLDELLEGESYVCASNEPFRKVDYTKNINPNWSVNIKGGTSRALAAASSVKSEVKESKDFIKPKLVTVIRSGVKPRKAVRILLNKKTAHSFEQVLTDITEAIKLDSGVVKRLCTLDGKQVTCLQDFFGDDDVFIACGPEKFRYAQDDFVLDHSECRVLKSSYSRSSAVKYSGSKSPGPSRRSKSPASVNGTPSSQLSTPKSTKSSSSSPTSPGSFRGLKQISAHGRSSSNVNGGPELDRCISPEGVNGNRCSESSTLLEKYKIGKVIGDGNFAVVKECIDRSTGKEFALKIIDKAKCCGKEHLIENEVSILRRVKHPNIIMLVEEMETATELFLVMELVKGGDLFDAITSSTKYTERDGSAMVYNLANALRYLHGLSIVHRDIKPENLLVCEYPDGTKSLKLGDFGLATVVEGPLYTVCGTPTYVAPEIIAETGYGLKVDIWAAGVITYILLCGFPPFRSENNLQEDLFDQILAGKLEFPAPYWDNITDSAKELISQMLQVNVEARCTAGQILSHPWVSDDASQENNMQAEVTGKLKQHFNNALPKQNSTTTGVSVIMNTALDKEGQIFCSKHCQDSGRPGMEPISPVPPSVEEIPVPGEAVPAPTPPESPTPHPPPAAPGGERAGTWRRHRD
Particulars: at 0.1 µM.

In experiment [13] the target is T3, Serine/threonine-protein kinase DCLK2 (Homo sapiens). Particulars: at 1 µM.
Experiment [14] concerns the target MAP kinase-activated protein kinase 2 (Homo sapiens) (UniProt P49137). The conditions noted are these: at 0.1 µM.
Experiment [15] shares this target. Particulars: at 1 µM.
The target in experiment [16] is MAP kinase-activated protein kinase 3 (Homo sapiens) (UniProt Q16644). The conditions noted are these: at 0.1 µM.
For experiment [17] the target is unchanged. The conditions noted are these: at 1 µM.
Experiment [18] addresses Serine/threonine-protein kinase MARK1 (Homo sapiens) (UniProt Q9P0L2). The conditions noted are these: at 0.1 µM.
For experiment [19] the target is unchanged. Particulars: at 1 µM.
Experiment [20] addresses MAP/microtubule affinity-regulating kinase 3 (Homo sapiens) (UniProt P27448). The conditions noted are these: at 0.1 µM.

Chain of Death-associated protein kinase 1 (Homo sapiens) (P53355 whole entry, looked up): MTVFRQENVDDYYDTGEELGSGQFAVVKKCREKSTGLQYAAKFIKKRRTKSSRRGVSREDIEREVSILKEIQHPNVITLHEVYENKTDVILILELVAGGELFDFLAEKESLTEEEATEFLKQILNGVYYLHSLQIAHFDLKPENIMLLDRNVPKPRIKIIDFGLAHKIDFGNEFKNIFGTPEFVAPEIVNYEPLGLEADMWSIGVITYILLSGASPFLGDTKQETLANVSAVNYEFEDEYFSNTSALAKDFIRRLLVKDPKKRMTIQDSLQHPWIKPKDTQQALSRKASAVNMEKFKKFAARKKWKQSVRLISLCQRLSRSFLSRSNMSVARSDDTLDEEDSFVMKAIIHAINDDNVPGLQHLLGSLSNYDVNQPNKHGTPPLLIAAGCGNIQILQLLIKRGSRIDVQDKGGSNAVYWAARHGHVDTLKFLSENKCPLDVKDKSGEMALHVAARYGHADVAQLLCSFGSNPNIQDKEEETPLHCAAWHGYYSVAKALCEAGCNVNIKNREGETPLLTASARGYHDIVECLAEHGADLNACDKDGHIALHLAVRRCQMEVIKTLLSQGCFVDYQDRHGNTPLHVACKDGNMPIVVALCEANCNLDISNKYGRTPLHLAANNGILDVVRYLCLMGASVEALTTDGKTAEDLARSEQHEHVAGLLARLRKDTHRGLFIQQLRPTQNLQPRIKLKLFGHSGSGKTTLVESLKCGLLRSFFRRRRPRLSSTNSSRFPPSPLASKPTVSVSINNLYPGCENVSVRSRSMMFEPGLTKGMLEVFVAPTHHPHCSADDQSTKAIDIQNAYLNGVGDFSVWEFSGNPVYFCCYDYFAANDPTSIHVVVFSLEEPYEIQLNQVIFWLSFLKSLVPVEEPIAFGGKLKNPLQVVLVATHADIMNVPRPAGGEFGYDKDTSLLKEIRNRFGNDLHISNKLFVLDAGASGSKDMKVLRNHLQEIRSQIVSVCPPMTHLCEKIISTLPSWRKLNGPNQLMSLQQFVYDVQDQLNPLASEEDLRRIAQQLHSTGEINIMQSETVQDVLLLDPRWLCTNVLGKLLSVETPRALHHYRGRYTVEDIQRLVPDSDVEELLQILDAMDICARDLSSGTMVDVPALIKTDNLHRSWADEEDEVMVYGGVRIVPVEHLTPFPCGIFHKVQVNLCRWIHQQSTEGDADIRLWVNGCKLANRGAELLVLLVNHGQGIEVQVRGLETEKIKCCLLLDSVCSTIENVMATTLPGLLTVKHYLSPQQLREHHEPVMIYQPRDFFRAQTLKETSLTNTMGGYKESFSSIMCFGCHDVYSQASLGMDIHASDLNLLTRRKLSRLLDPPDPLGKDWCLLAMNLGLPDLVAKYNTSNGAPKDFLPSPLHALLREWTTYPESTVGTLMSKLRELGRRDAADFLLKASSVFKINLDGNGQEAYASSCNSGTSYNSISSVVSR
Chain of Calcium/calmodulin-dependent protein kinase type II subunit alpha (Homo sapiens) (Q9UQM7 whole entry): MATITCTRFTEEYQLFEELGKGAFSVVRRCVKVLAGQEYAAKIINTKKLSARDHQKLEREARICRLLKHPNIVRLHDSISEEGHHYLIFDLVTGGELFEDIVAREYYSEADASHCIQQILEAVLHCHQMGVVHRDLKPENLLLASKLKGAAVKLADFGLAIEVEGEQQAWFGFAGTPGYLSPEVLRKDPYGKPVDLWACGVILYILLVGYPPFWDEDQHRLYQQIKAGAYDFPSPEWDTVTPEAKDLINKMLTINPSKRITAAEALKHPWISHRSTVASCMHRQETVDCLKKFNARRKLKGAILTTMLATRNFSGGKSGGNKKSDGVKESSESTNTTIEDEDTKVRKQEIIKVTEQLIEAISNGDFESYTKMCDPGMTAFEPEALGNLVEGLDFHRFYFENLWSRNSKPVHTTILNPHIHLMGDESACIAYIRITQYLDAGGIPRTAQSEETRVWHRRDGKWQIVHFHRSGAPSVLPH
Chain of Calcium/calmodulin-dependent protein kinase type II subunit delta (Homo sapiens) (Q13557 whole entry): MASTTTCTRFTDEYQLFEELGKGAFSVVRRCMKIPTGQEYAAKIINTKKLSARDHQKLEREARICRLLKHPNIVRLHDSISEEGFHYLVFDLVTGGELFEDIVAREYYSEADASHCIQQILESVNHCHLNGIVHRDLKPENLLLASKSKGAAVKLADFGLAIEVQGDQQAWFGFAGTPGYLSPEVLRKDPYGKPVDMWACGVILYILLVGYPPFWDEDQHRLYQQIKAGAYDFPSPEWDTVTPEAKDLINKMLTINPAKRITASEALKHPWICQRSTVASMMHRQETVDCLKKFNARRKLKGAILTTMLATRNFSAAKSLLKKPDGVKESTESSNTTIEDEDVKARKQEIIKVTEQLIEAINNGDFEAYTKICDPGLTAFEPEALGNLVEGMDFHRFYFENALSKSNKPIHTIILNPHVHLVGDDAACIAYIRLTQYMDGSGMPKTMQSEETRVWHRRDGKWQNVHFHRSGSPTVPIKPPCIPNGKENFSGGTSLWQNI
Chain of MAP kinase-activated protein kinase 3 (Homo sapiens) (Q16644 whole entry, looked up): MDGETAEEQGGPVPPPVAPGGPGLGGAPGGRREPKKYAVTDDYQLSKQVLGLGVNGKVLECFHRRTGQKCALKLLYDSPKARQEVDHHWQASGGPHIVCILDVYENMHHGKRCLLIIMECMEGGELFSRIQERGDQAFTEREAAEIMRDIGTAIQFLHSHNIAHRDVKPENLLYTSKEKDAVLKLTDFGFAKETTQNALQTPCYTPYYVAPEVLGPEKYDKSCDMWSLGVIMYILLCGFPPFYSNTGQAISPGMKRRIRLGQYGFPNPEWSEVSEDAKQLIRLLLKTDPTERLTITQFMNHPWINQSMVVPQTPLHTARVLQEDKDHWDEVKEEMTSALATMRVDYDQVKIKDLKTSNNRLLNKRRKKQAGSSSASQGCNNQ
Chain of MAP/microtubule affinity-regulating kinase 3 (Homo sapiens) (P27448 whole entry, looked up): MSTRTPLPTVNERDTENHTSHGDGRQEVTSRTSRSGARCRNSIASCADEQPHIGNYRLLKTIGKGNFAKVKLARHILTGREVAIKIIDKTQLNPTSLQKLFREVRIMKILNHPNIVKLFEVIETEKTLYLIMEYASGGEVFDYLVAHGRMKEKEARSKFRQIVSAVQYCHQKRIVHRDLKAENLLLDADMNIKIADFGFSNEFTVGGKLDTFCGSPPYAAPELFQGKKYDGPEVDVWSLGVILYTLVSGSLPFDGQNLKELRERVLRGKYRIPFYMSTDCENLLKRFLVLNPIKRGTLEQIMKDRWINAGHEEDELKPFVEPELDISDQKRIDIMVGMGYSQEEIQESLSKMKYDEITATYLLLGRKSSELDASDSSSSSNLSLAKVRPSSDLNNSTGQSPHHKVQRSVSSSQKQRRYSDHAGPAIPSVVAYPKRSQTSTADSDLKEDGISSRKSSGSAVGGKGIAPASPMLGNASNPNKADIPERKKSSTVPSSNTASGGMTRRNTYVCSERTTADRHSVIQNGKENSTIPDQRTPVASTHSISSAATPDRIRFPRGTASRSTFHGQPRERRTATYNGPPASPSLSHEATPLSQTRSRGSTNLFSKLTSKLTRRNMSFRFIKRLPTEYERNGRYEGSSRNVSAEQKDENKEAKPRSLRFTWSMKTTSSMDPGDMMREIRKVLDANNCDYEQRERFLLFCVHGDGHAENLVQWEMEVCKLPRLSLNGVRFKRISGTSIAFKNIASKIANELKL
Chain of MAP kinase-activated protein kinase 2 (Homo sapiens) (P49137 whole entry, looked up): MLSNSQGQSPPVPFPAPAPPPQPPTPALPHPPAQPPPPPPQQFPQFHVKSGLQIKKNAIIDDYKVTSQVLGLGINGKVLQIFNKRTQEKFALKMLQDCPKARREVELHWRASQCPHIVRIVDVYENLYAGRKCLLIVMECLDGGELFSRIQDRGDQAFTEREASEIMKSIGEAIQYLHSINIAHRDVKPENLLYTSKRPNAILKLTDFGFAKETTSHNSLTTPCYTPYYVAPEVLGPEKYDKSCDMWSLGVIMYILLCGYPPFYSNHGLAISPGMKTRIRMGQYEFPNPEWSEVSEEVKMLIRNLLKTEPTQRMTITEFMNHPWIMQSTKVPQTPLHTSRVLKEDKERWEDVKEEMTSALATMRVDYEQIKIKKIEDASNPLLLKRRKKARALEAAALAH
Chain of Serine/threonine-protein kinase MARK1 (Homo sapiens) (Q9P0L2 whole entry, looked up): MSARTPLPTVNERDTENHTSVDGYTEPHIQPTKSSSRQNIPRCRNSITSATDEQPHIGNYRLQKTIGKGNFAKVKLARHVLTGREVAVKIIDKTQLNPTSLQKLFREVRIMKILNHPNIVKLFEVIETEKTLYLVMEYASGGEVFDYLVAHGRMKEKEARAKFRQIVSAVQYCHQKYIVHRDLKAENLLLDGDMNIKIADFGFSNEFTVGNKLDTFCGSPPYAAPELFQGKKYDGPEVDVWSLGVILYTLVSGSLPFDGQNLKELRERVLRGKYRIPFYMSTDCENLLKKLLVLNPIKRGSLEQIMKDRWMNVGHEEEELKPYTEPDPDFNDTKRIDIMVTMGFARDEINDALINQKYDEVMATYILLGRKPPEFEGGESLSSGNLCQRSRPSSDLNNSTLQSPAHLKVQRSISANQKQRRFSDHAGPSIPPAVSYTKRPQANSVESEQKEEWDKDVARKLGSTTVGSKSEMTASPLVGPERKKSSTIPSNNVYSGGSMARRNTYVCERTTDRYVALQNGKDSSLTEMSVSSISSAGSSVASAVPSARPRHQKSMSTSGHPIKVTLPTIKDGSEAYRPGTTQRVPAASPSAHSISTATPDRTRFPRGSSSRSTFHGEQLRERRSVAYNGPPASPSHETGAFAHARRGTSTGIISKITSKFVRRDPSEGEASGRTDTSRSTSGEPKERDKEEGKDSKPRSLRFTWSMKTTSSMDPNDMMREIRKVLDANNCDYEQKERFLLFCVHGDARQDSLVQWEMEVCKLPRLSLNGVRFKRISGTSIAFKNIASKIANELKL

Turning to `c1ccc(Nc2ncc(-c3ccccc3)o2)cc1`, the inhibition is 3.27% in [1]; 3.06% in experiment [2]; 6.25% in experiment [3]; 1.79% in experiment [4]; 3.97% in experiment [5]; 6.09% in [6]. The inhibition in experiment [7] stood at 8.99%; in experiment [8] it was 0.95%; in experiment [9], 2.54%; in experiment [10] it was 6.27%; in [11], 5.31%; in [12], 0.92%. In addition, the inhibition was 3.72% in [13]; 1.35% in experiment [14]; 2.04% in experiment [15]; 4.43% in experiment [16]; 5.91% in experiment [17]; 1.31% in experiment [18]. Besides, the inhibition worked out at 4.58% in [19] and 1.16% in experiment [20].
With `O=C1Nc2ccc(-c3cccnc3)cc2C1=Cc1cc(Br)c(O)c(Br)c1`, the inhibition in experiment [1] is 5.84%; in experiment [2], 3.26%; in [3], 7.6%; in experiment [4], 0.54%; in experiment [5], -0.48%; in experiment [6] it was 3.16%. Besides, the inhibition in [7] is 0.96%; in [8] it was 3.4%; in experiment [9], 8.93%; in experiment [10], 1.41%; in experiment [11] it was -6.21%; in [12], 1.65%. The inhibition in [13] came out at 0.92%; in experiment [14], 1.36%; in experiment [15], 1.49%; in [16] it was 2.4%; in experiment [17], 2.92%; in [18] it was 4.31%. Further, the inhibition in [19] was found to be 9.1%; in [20], 4.31%.
With `NC(=O)c1sc(-n2cnc3ccccc32)cc1OCc1ccccc1Br`, the inhibition in experiment [1] was 3.18%; in experiment [2], 3.32%; in [3], 7.99%; in experiment [4] it was 0.49%; in [5] it was 2.57%; in experiment [6], 9.58%. The inhibition in [7] was 13.2%; in [8], 7.49%; in experiment [9] it was 10.5%; in experiment [10], 12.3%; in experiment [11], 10.6%; in [12] it was -1%. The inhibition in experiment [13] was -0.82%; in experiment [14], 4.58%; in [15], 6.13%; in [16] it was 8.98%; in experiment [17], 12.7%; in experiment [18], 2.32%. Moreover, the inhibition was 5.92% in [19] and -0.1% in experiment [20].
Regarding `ON=C1CCc2cc(-c3nc(C4CCNCC4)[nH]c3-c3ccncc3)ccc21`, the inhibition in [1] came to 3.5%; in experiment [2] it was 16.1%; in [3], 2.8%; in experiment [4] it was 1.25%; in experiment [5] it was 1.79%; in [6], 0.67%. The inhibition turned out to be 1.05% in experiment [7]; 0.01% in experiment [8]; 0.8% in experiment [9]; 0.46% in experiment [10]; 1.92% in experiment [11]; 2.56% in experiment [12]. Also, the inhibition in experiment [13] was -0.17%; in [14], -0.64%; in experiment [15], -0.71%; in [16], 8.04%; in experiment [17], 26.9%; in experiment [18] it was 0.47%. The inhibition in experiment [19] came out at 1.75%; in experiment [20], 0.82%.
In the case of `COc1cc(Nc2nccc(-c3cnn4ncccc34)n2)cc(OC)c1`, the inhibition in experiment [1] is 15.2%; in experiment [2] it was 6.12%; in experiment [3] it was 36.4%; in experiment [4] it was 1.42%; in experiment [5], -0.26%; in experiment [6], -0.97%. Also, the inhibition in experiment [7] is 7.68%; in [8], 1.81%; in [9], 14.1%; in [10], 1.9%; in [11] it was 1.26%; in experiment [12], 4.84%. The inhibition in experiment [13] is -3.23%; in experiment [14], 0.26%; in experiment [15] it was 0.15%; in experiment [16] it was 0.44%; in experiment [17], 0.56%; in experiment [18], 4.67%. The inhibition in [19] came out at 32.3%; in experiment [20], 6.88%.
For `Nc1nccc(-c2c(-c3ccc(F)cc3)nn3cc(C(F)(F)F)ccc23)n1`, the inhibition is -1.99% in [1]; 0.49% in experiment [2]; -0.48% in [3]; -0.17% in [4]; -1% in experiment [5]; -1.52% in experiment [6]. The inhibition in experiment [7] is -2.44%; in experiment [8], 0.02%; in experiment [9], -0.27%; in [10] it was 2.24%; in [11], 1.3%; in experiment [12], -1.79%. The inhibition in experiment [13] is -1.22%; in experiment [14] it was -0.92%; in experiment [15] it was -1.14%; in experiment [16], 5.47%; in experiment [17], 19.9%; in experiment [18], -0.24%. The figures for the inhibition in experiment [19] and in experiment [20] were -0.05% and -0.09%, respectively.

A word on the inhibition: it is the relative decrease from the control value, in per cent.
